± gives the standard deviation of the averaged measurements. The full ranking holds about 4,100 sequences; the median of “relative kcat/Km (krel) vs genomic leader AAAGAU” is about 1.7, and the highest 2% start at about 6.5. The full list was thinned out, with the highest values kept by preference.
Biological target: T1, E. coli RNase P holoenzyme (M1 P RNA + rnpA protein) (UniProt P0A7Y8)
T1 sequence: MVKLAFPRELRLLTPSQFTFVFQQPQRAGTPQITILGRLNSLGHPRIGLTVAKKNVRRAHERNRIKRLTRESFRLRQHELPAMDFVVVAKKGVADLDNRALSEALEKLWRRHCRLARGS
Test: relative kcat/Km (krel) vs genomic leader AAAGAU (relative (reference leader = 1)); higher = faster RNase P cleavage
Description: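 HTS-Kin: a pool of ptRNA-Met (21C construct) with all 4096 combinations of 5' leader nucleotides N(-6) to N(-1) was processed in vitro by E. coli RNase P (P RNA + rnpA/C5 protein) under multiple-turnover conditions at 37 C, pH 8, 17.5 mM MgCl2. Residual substrate was Illumina-sequenced at several fractions reacted, and relative kcat/Km (krel) was computed by internal competition kinetics, calibrated to the genomic leader (AAAGAU = 1). The listed hexamer is the varied N(-6)..N(-1) leader (DNA letters), and it sits between a fixed 5' stem-loop flank (GCAUGCACGAAAGUGCGUGCUAUGAA) and the mature tRNA-Met starting GGCUACGUAGCUCAGUUGG. Two technical replicates are averaged.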

[1] = fraction of substrate reacted: ~13-16% (15.68% repeat 1, 13.17% repeat 2)
[2] = fraction of substrate reacted: ~26-29% (28.66% repeat 1, 26.4% repeat 2)
[3] = fraction of substrate reacted: ~9-10% (9.79% repeat 1, 9.1% repeat 2)

## CTCCGT
[1]
  relative kcat/Km: 1.79 ± 1.2
[2]
  relative kcat/Km: 2.01 ± 1.7

## GTCGAT
[3]
  relative kcat/Km: 1.85 ± 0.87
[1]
  relative kcat/Km: 2.87 ± 0.49
[2]
  relative kcat/Km: 3.7 ± 1.3

## ACATTT
[3]
  relative kcat/Km: 2.32 ± 1.2
[1]
  relative kcat/Km: 2.97 ± 0.19
[2]
  relative kcat/Km: 4.45 ± 1.8

## TTGCAC
[3]
  relative kcat/Km: 2.41 ± 1.3
[1]
  relative kcat/Km: 2.27 ± 0.05
[2]
  relative kcat/Km: 3.33 ± 0.78

## TTCTAG
[3]
  relative kcat/Km: 4.08 ± 2.6
[1]
  relative kcat/Km: 4.58 ± 0.56
[2]
  relative kcat/Km: 7.01 ± 3.1

## AGTACT
[3]
  relative kcat/Km: 2.34 ± 1.3
[1]
  relative kcat/Km: 2.42 ± 0.095
[2]
  relative kcat/Km: 3.74 ± 1.6

## TTTCAG
[3]
  relative kcat/Km: 2.51 ± 2.3
[1]
  relative kcat/Km: 1.83 ± 0.22
[2]
  relative kcat/Km: 3.23 ± 0.79

## CCCGCA
[3]
  relative kcat/Km: 3.38 ± 0.43
[1]
  relative kcat/Km: 3.43 ± 1.2
[2]
  relative kcat/Km: 4.58 ± 1.4

## TTCCAA
[3]
  relative kcat/Km: 4.78 ± 1.8
[1]
  relative kcat/Km: 6.03 ± 0.65
[2]
  relative kcat/Km: 8.56 ± 3.5

## ATCTGA
[3]
  relative kcat/Km: 3.86 ± 1.9
[1]
  relative kcat/Km: 3.98 ± 0.23
[2]
  relative kcat/Km: 6.19 ± 2.2

## TCCGGA
[3]
  relative kcat/Km: 1.02 ± 0.16
[1]
  relative kcat/Km: 1.33 ± 0.95
[2]
  relative kcat/Km: 1.83 ± 1.3

## GGATGC
[3]
  relative kcat/Km: 1.44 ± 0.27
[1]
  relative kcat/Km: 1.71 ± 0.79
[2]
  relative kcat/Km: 2.74 ± 1

## ACAACT
[2]
  relative kcat/Km: 1.07 ± 0.15

## CCCCCT
[3]
  relative kcat/Km: 2.27 ± 1.8
[1]
  relative kcat/Km: 1.25 ± 0.29
[2]
  relative kcat/Km: 1.95 ± 0.15

## TTCCGG
[3]
  relative kcat/Km: 1.74 ± 1.5
[1]
  relative kcat/Km: 0.738 ± 0.38
[2]
  relative kcat/Km: 1.68 ± 0.19

## GCTATG
[2]
  relative kcat/Km: 1.51 ± 0.12

## CCCTAT
[3]
  relative kcat/Km: 3.137 ± 0.006
[1]
  relative kcat/Km: 5.47 ± 1.1
[2]
  relative kcat/Km: 7.09 ± 3.1

## TCCTCA
[3]
  relative kcat/Km: 3.22 ± 0.45
[1]
  relative kcat/Km: 4.2 ± 0.86
[2]
  relative kcat/Km: 6.64 ± 2.4

## TGTCAC
[3]
  relative kcat/Km: 3.25 ± 2.2
[1]
  relative kcat/Km: 4.8 ± 0.85
[2]
  relative kcat/Km: 7.18 ± 3

## GCTTAA
[3]
  relative kcat/Km: 1.72 ± 1
[1]
  relative kcat/Km: 2.36 ± 0.11
[2]
  relative kcat/Km: 3.64 ± 0.66

## CACAAA
[3]
  relative kcat/Km: 3.35 ± 0.11
[1]
  relative kcat/Km: 4.93 ± 1.2
[2]
  relative kcat/Km: 6.59 ± 2.9

## GTCGCC
[3]
  relative kcat/Km: 4.34 ± 1.4
[1]
  relative kcat/Km: 5.5 ± 0.42
[2]
  relative kcat/Km: 7.93 ± 3.1

## GGTCGC
[3]
  relative kcat/Km: 1.81 ± 0.88
[1]
  relative kcat/Km: 2.0828 ± 0.002
[2]
  relative kcat/Km: 3.37 ± 1.1

## ATGCAG
[1]
  relative kcat/Km: 0.709 ± 0.22
[2]
  relative kcat/Km: 0.668 ± 0.4

## TCATAA
[3]
  relative kcat/Km: 3.15 ± 1.2
[1]
  relative kcat/Km: 4.17 ± 0.67
[2]
  relative kcat/Km: 5.77 ± 2.2

## AAATAT
[3]
  relative kcat/Km: 1.72 ± 0.35
[1]
  relative kcat/Km: 3.11 ± 0.79
[2]
  relative kcat/Km: 4.74 ± 2.4

## CGCATT
[3]
  relative kcat/Km: 2.39 ± 0.24
[1]
  relative kcat/Km: 2.95 ± 0.92
[2]
  relative kcat/Km: 4.66 ± 2

## GGATTA
[3]
  relative kcat/Km: 1.24 ± 0.14
[1]
  relative kcat/Km: 0.993 ± 0.47
[2]
  relative kcat/Km: 1.52 ± 0.41

## TTTAAT
[3]
  relative kcat/Km: 3.19 ± 1.8
[1]
  relative kcat/Km: 3.87 ± 0.24
[2]
  relative kcat/Km: 5.8 ± 2.3

## TCATCG
[3]
  relative kcat/Km: 1.66 ± 1.1
[1]
  relative kcat/Km: 0.943 ± 0.074
[2]
  relative kcat/Km: 1.96 ± 0.15

## GATGGT
[2]
  relative kcat/Km: 2.1 ± 0.88

## GCCAAT
[3]
  relative kcat/Km: 3.15 ± 0.068
[1]
  relative kcat/Km: 2.75 ± 1.7
[2]
  relative kcat/Km: 4.52 ± 2.3

## TACCAG
[3]
  relative kcat/Km: 2.73 ± 1.4
[1]
  relative kcat/Km: 2.64 ± 1.1
[2]
  relative kcat/Km: 4.81 ± 1.2

## GCGCAT
[3]
  relative kcat/Km: 1.99 ± 0.76
[1]
  relative kcat/Km: 2.09 ± 1.1
[2]
  relative kcat/Km: 3.07 ± 1.8

## TACGTA
[3]
  relative kcat/Km: 2.14 ± 0.53
[1]
  relative kcat/Km: 2.47 ± 0.38
[2]
  relative kcat/Km: 3.67 ± 1.2

## TGATTC
[3]
  relative kcat/Km: 1.39 ± 0.61
[1]
  relative kcat/Km: 2.97 ± 1.2
[2]
  relative kcat/Km: 3.89 ± 1.8

## ATCCGT
[2]
  relative kcat/Km: 2.3 ± 2.1

## ACGTTG
[2]
  relative kcat/Km: 1.56 ± 0.44

## GAACAG
[1]
  relative kcat/Km: 0.667 ± 0.64
[2]
  relative kcat/Km: 1.66 ± 0.19

## ATCATA
[3]
  relative kcat/Km: 3.61 ± 1.8
[1]
  relative kcat/Km: 4.31 ± 0.3
[2]
  relative kcat/Km: 5.9 ± 2.2

## TACTTT
[3]
  relative kcat/Km: 3.77 ± 1.4
[1]
  relative kcat/Km: 4.69 ± 0.54
[2]
  relative kcat/Km: 6.8 ± 3.1

## CTCAAA
[3]
  relative kcat/Km: 4.31 ± 1.6
[1]
  relative kcat/Km: 4.92 ± 1.4
[2]
  relative kcat/Km: 8.02 ± 3.1

## CAGCGC
[3]
  relative kcat/Km: 1.95 ± 0.83
[1]
  relative kcat/Km: 1.4 ± 0.14
[2]
  relative kcat/Km: 2.09 ± 0.64

## CTCAGG
[3]
  relative kcat/Km: 1.96 ± 1.2
[1]
  relative kcat/Km: 1.21 ± 0.29
[2]
  relative kcat/Km: 2.45 ± 0.18

## CTGTTA
[3]
  relative kcat/Km: 2.76 ± 1.4
[1]
  relative kcat/Km: 1.44 ± 1.1
[2]
  relative kcat/Km: 2.19 ± 0.06

## CACAAG
[3]
  relative kcat/Km: 1.66 ± 0.94
[1]
  relative kcat/Km: 1.78 ± 0.81
[2]
  relative kcat/Km: 3.72 ± 0.99

## ATATAA
[3]
  relative kcat/Km: 2.75 ± 1.4
[1]
  relative kcat/Km: 3.31 ± 0.47
[2]
  relative kcat/Km: 4.9 ± 1.7

## GACAAC
[3]
  relative kcat/Km: 3.9 ± 0.94
[1]
  relative kcat/Km: 3.84 ± 1.1
[2]
  relative kcat/Km: 6.93 ± 3.1

## ATCACA
[3]
  relative kcat/Km: 2.67 ± 1
[1]
  relative kcat/Km: 3.8 ± 0.55
[2]
  relative kcat/Km: 5.18 ± 1.5

Reference: the supplement of paper PMC9433436
